Bioassay records as filed in PubChem.
In the library only some 18% were active in any assay of this set; here they are far more common.
LDHA inh: inhibitors of human lactate dehydrogenase A. P00338. purified LDHA, NADH/diaphorase-resazurin fluorescence; active compounds read low. activity change, % (values are at about 110 or 230 µM). actives 0.15% (n = 480,000). AID 1347041; in the data active = activity change below about -30%; inconclusive = mostly about -25% to -30%;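 also: plate controls were DMSO wells for no effect and wells without enzyme for full effect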
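Remaining NADH was detected by diaphorase (0.133 mg/mL) converting 37 µM resazurin to fluorescent resorufin, read at 0 and 20 minutes. The preceding 5-minute room-temperature reaction used 2 nM LDHA, 0.2 mM sodium pyruvate and 0.06 mM NADH at pH 7.4.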
RORg inh: inhibitors of mouse ROR gamma transcriptional activity | AID 2551 | P51450 | actives 5.4% (n = 310,000) | Drosophila S2 Gal4-RORgamma UAS-luciferase reporter, 20 h | Potency, µM (series often up to 53.6 µM), without a hit: at the highest dose activity change, negative = inhibition, hits mostly inhibitors; also: potency is read from the fitted curve at half-maximal effect; nearly all actives have a fitted effect of over 60% in size
Target sequence (P51450 whole entry, looked up, the tested form may be a part): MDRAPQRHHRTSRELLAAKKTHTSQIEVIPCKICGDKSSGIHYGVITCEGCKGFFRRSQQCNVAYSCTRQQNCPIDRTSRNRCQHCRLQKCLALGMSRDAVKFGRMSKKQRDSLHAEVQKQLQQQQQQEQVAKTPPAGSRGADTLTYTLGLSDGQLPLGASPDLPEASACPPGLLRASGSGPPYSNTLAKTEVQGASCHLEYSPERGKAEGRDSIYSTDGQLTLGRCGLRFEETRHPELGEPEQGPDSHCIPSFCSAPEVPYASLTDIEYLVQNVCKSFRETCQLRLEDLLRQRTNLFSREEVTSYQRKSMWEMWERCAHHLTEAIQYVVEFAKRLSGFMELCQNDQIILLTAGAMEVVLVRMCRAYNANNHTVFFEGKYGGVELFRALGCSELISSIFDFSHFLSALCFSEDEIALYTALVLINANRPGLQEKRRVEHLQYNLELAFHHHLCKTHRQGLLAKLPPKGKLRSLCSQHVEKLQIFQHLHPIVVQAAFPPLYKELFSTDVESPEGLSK
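In this cell-based reporter format, copper sulfate (700 uM final) drives Gal4–ROR gamma fusion expression from a metallothionein promoter in Drosophila Schneider cells; compounds preincubated 1 hr, reporter read after 20 hr at ambient temperature.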
VP16 counter: inhibits Gal4-VP16 luciferase reporter, ROR gamma counter-screen; Drosophila S2 Gal4-VP16 UAS-luciferase, luminescence, 20 h; AID 2546; actives 3.5% (n = 310,000); Potency, µM (series often up to 53.6 µM), for the others: top-dose activity, negative = inhibition, usual class: inhibitors;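 also: Gal4-VP16 expression switched on by copper sulfate through the metallothionein promoter; potency is read from the fitted curve at half-maximal effect; nearly all actives have a fitted effect of over 50% in size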
TDP1 cell noCPT: qHTS for Inhibitors of human tyrosyl-DNA phosphodiesterase 1 (TDP1): qHTS in cells in absence of CPT | DT40 Tdp1-/- hTDP1 cells, no CPT, ATP luminescence, 48 h | Potency, µM (series often up to 46.2 µM), without a hit: at the top dose activity change, negative = growth inhibition, usual class: inhibitors | actives 15% (n = 420,000); also: potency is read from the fitted curve at half-maximal effect; nearly all actives have a fitted effect of over 55% in size
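Compound effects on proliferation are scored in DT40 Tdp1-/-;hTDP1 cells in the absence of CPT. ATP levels (CellTiter-Glo luminescence) are recorded after a ≥48 hr, 37 °C incubation.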
DT40 TDP1 CPT: growth inhibition of DT40 Tdp1-/-;hTDP1 cells with camptothecin (screen for TDP1 inhibitors). chicken DT40 Tdp1-/-;hTDP1 cells + 20 nM CPT, ATP luminescence, 48 h. Potency, µM (titrated, usually from 46.2 µM), for inactives: at the top dose activity change, negative = growth inhibition, most hits filed as inhibitors. actives 12% (n = 420,000). AID 686979; also: potency is read from the fitted curve at half-maximal effect; nearly all actives have a fitted effect of over 55% in size
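Chicken DT40 Tdp1-/- cells stably complemented with human TDP1 were seeded at 400 cells/well in medium containing 20 nM camptothecin, exposed to pin-transferred compounds, and grown at 37 °C for at least 48 hr. Viability was read as ATP luminescence.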
IL1B secr inh: blocks inflammasome-driven IL-1 beta release. actives 4.7% (n = 360,000). activity change, % at 57.5 µM. THP-1 LPS/ATP IL-1B secretion, AlphaLISA, 16 h; active compounds read low; in the data active = activity change below about -50%; inconclusive = mostly about -30% to -49%
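Secreted IL-1B measured by AlphaLISA bead assay after 16 h compound exposure of THP-1 cells; compounds (final up to 57.5 uM) added 1 h before LPS (250 ng/mL) and ATP (1.25 mM) stimulation; lower signal means less secretion.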
An asterisk follows results filed as active; [ ] = dose if it differs, or a comment. Unless noted, calls follow the shape of the dose curve; as a rule, active = well fitted curve in the direction sought with a large enough effect; inconclusive = small, poorly fitted or top-dose-only effect, or another doubt; inactive = no such curve, though single readings can be large; an effect the other way counts as inactive or inconclusive. Unless noted, % is scaled to controls: 0 for no effect and ±100 for the full control effect.

C=CCN(c1ccccc1)S(=O)(=O)c1cccc(C(=O)Nc2cccc(C)n2)c1 was read as LDHA inh 1, TDP1 cell noCPT 23µM*, DT40 TDP1 CPT 18µM* and IL1B secr inh -15.
COc1cc2c(cc1OC)C(C)N(C(=O)Nc1ccccc1)CC2 (stereo unspecified) was read as LDHA inh -3, RORg inh -14%, VP16 counter -2%, TDP1 cell noCPT 4.1µM*, DT40 TDP1 CPT 3.7µM* and IL1B secr inh 40.
For O=c1oc2ccc(Cl)cc2nc1/C=C(\O)c1cccs1 the results were LDHA inh 11, RORg inh 8.9µM*, VP16 counter 11µM*, TDP1 cell noCPT -27%, DT40 TDP1 CPT inconclusive and IL1B secr inh 5.
For O=C(CCCc1nc(-c2cccs2)no1)NCc1cccnc1-n1cncn1 the results were LDHA inh 6.
`COc1cc2c(cc1O)CCN[C@]21CS[C@@H]2c3c(OC(C)=O)c(C)c4c(c3[C@H](COC1=O)N1[C@@H]2[C@H]2c3c(cc(C)c(OC)c3O)C[C@@H]([C@@H]1O)N2C)OCO4` gave TDP1 cell noCPT 0.0043µM* and DT40 TDP1 CPT 0.0043µM*.
For CCCc1nc2ccccc2c(=O)n1-c1c(C)n(C)n(-c2ccccc2)c1=O the results were LDHA inh -1, RORg inh -21%, VP16 counter -5%, TDP1 cell noCPT 18µM*, DT40 TDP1 CPT 26µM* and IL1B secr inh 31.
`CC(NC(=O)CSc1nc2c(c(=O)n(C)c(=O)n2C)n1Cc1ccccc1F)c1ccccc1` (stereo unspecified) gave LDHA inh 3.
For Cc1ccc(C(=O)CC(=O)c2ccc(C)c(C)c2)cc1C the results were LDHA inh -6.
Screening COc1cc(-c2nnc(CSc3nnc(Nc4ccc(C(C)C)cc4)s3)o2)cc(OC)c1OC returned LDHA inh 2, RORg inh 28%, VP16 counter -15%, TDP1 cell noCPT 5.8µM*, DT40 TDP1 CPT 5.8µM* and IL1B secr inh -11.
c1ccc(Cn2c(-c3ccccc3)c[n+]3c2SCCC3)cc1 was read as LDHA inh 2, RORg inh 41%, VP16 counter -10%, TDP1 cell noCPT 2.3µM*, DT40 TDP1 CPT 2.9µM* and IL1B secr inh -21.
For Cc1ccc(C(O)c2ncc(-c3cccc(C(F)(F)F)c3)[nH]2)cc1F (stereo unspecified) the results were LDHA inh -9, TDP1 cell noCPT 13µM*, DT40 TDP1 CPT 26µM* and IL1B secr inh -5.
For Cc1nc2ccccc2c2oc(C(=O)N3CCc4ccccc43)cc12 the results were RORg inh -8% and VP16 counter -10%.
Screening COC(=O)[C@]12CCCCC=C1N(CCC1=CCCCC1)C(=O)[C@H](CC(=O)N1CCC(c3ccccc3)CC1)C2 returned LDHA inh 3, TDP1 cell noCPT 16µM*, DT40 TDP1 CPT inconclusive and IL1B secr inh 7.
For COCCn1c(SCC(=O)Nc2cccc(NC(C)=O)c2)nc2c([nH]c3ccccc32)c1=O the results were LDHA inh -7, RORg inh -9%, VP16 counter 7%, TDP1 cell noCPT 3.3µM*, DT40 TDP1 CPT inconclusive and IL1B secr inh inactive.
For Fc1ccc(-[n+]2nc(Nc3ccccc3)sc2-c2cccc(Cl)c2Cl)cc1 the results were LDHA inh -7, RORg inh 8.9µM*, VP16 counter inconclusive, TDP1 cell noCPT inconclusive, DT40 TDP1 CPT inconclusive and IL1B secr inh -4.
CCn1c(C(=O)NCC(=O)NC2CC2)cc2ccccc21 was read as LDHA inh 10.
`O=C1OC(C(=O)Nc2cccc3cccnc23)Cc2ccccc21` (stereo unspecified) gave LDHA inh 1.
`COc1ccc(-c2ccc(CN3C(C(C)C)C(=O)N(Cc4cn(CCC5OCCCO5)nn4)CCS3(=O)=O)cc2)cc1OC` (stereo unspecified) gave LDHA inh -4, TDP1 cell noCPT inconclusive, DT40 TDP1 CPT inconclusive and IL1B secr inh -3.
For Brc1ccc2c(c1)OCCOCCOc1cc(Br)ccc1OCCOCCOCCO2 the results were LDHA inh 0, RORg inh inconclusive, VP16 counter 16%[0.365 µM], TDP1 cell noCPT 2.9µM*, DT40 TDP1 CPT 5.2µM* and IL1B secr inh -56*.
For CC(NC(=O)c1c2c(nc3ccccc13)C(=O)N(C1CCCCC1)C2)c1ccccc1 (stereo unspecified) the results were LDHA inh -1, TDP1 cell noCPT 18µM* and DT40 TDP1 CPT 16µM*.
For O=C(O)/C=C/c1ccc(SC(F)F)cc1 the results were LDHA inh 1.
For COc1ccc(-c2[nH]ncc2-c2ccccc2)c(O)c1 the results were LDHA inh 0.
Screening CC(=O)Nc1cc(-c2cccc(NS(C)(=O)=O)c2)cn2c(-c3ccc(F)c(Cl)c3)cnc12 returned LDHA inh 1, TDP1 cell noCPT 23µM* and DT40 TDP1 CPT inconclusive.
O=C(OC(C(=O)N1CCOCC1)c1ccccc1)c1n[nH]c(=O)c2ccccc12 (stereo unspecified) was read as LDHA inh 9.
O=S(=O)(c1ccccc1)N1CCNCC1 was read as LDHA inh 0, TDP1 cell noCPT 2%, DT40 TDP1 CPT 25% and IL1B secr inh 6.
CCc1cccc(C)c1NC(=O)CSc1nnc(CC)n2c1cc1occc12 was read as LDHA inh 2, TDP1 cell noCPT 18µM* and DT40 TDP1 CPT inconclusive.
CC(C)[C@H](NC(=O)c1cccc(S(=O)(=O)N2CCOCC2)c1)C(=O)Nc1nc2ccccc2s1 was read as LDHA inh -5, RORg inh inconclusive, VP16 counter 1%, TDP1 cell noCPT inconclusive, DT40 TDP1 CPT inconclusive and IL1B secr inh -54*.
`N#Cc1ccccc1NC(=O)C(=O)NCC(c1ccc2c(c1)OCO2)N1CCN(c2ccccc2)CC1` (stereo unspecified) gave LDHA inh -3, TDP1 cell noCPT 8.2µM* and DT40 TDP1 CPT inconclusive.
For Cc1ccc(-c2nc3cccnc3s2)cc1NC(=O)c1ccccc1Cl the results were LDHA inh 1.
